Experimental findings from PubChem BioAssay (Tox21) are described below.

Inconclusive results are not listed. A call without a number means that no potency is given here. Activity calls are given as the source filed them. Unless noted, calls come from the whole dose curve; as a rule, active = well fitted cell-killing curve with a large enough effect in the repeat runs; inconclusive = weak or mixed curves, or effect the other way; inactive = flat fitted curve, though single readings scatter.

The first test can be described thus: qHTS assay to identify small molecule agonists of the TGF-beta/Smad signaling pathway - cell viability counter screen (AID 1346829). Note: top concentration of the series differs between compounds; nearly all actives have a fitted effect of over 45% in size. Particulars: SBE-bla HEK293T viability, CellTiter-Glo luminescence, 5 h; series mostly up to 76.8 µM. A digest of the protocol:
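After overnight seating at 37 C and 5% CO2, reporter cells got compounds for 5 hr and FRET substrate for 2 hr; cell viability then came from CellTiter-Glo luminescence.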
Background: qHTS replaces the single test concentration by a dilution series.
Turning to `COP(=O)(OC)OC`, the Potency entry is “inactive”.
As for `Cc1ccc(OP(=O)(Oc2ccc(C)cc2)Oc2ccc(C)cc2)cc1`, the Potency result is “inactive”.
Still for that read-out and setting: with `CCC(C)(c1ccc(O)cc1)c1ccc(O)cc1` the entry was “inactive”; with `O=C(O)C(F)(F)C(F)(F)C(F)(F)C(F)(F)C(F)(F)C(F)(F)C(F)(F)F`, “inactive”.
In the case of `c1ccc(-c2cccc(-c3ccccc3)c2)cc1`, the Potency entry is “inactive”.
`CC(C)(OOC(C)(C)c1ccccc1)c1ccccc1`: the Potency result is “inactive”.
For the molecule `CCOc1cc(Oc2ccc(C(F)(F)F)cc2Cl)ccc1[N+](=O)[O-]`, the Potency result is “inactive”.
As to `O=C(NC(=O)c1c(F)cccc1F)Nc1ccc(Cl)cc1`, the Potency result was “inactive”.
Consider `C#C[C@]1(O)CC[C@H]2[C@@H]3CCC4=CC(=O)CC[C@]4(C)[C@H]3CC[C@@]21C`, for which the Potency result is “inactive”.
As for `CCOCN(C(=O)CCl)c1c(C)cccc1CC`, the Potency entry is “inactive”.
With `Nc1ccncc1`, the Potency result was “inactive”.
On the same count and under the same terms, under `Cc1ccccc1[N+](=O)[O-]` stands “inactive”; under `c1cc(OCC2CO2)ccc1Cc1ccc(OCC2CO2)cc1` (stereo not given), “inactive”; under `O=Cc1ccco1`, “inactive”.
In the case of `CCOc1cc(C=O)ccc1O`, the Potency result is “inactive”.
As for `Nc1ccc(Cl)c(Cl)c1`, the Potency result was “inactive”.
In the case of `CCC(CC)Nc1c([N+](=O)[O-])cc(C)c(C)c1[N+](=O)[O-]`, the Potency entry was “inactive”.
`COc1ccc(C=O)cc1`: the Potency entry was “inactive”.
As for `CCCCNC(=O)n1c(NC(=O)OC)nc2ccccc21`, the Potency result is “inactive”.
Take `c1ccc(NNc2ccccc2)cc1`: the Potency result was “inactive”.
In the case of `CC1(C)C(C=C(Cl)Cl)C1C(=O)OC(C#N)c1cccc(Oc2ccccc2)c1` (stereo not given), the Potency result is “inactive”.
On the same count and under the same terms, under `CCCCCCCCC(=O)NCc1ccc(O)c(OC)c1` stands “inactive”; under `Cc1c(COC(=O)[C@@H]2[C@H](/C=C(\Cl)C(F)(F)F)C2(C)C)cccc1-c1ccccc1`, “inactive”; under `CC(C)c1ccc(CO)cc1`, “inactive”.
For `CCCCCCCCCCCOC(=O)c1ccccc1C(=O)OCCCCCCCCCCC`, the Potency result is “inactive”.
The same measure, in the same setting: under `N#CC(Br)Br` stands “inactive”; under `COc1ccc(C(CN(C)C)C2(O)CCCCC2)cc1` (stereo not given), “inactive”.
`C=CCN(CC=C)C(=O)C(Cl)Cl`: the Potency entry is “inactive”.
Still for that read-out and setting: under `CCOC(=O)C(C)OC(=O)c1cc(Oc2ccc(C(F)(F)F)cc2Cl)ccc1[N+](=O)[O-]` (stereo not given) stands “inactive”; under `CCCCC(CC)COC(=O)c1ccc(C(=O)OCC(CC)CCCC)c(C(=O)OCC(CC)CCCC)c1` (stereo not given), “inactive”; under `c1ccc(P(c2ccccc2)c2ccccc2)cc1`, “inactive”.
With `Oc1c(Cl)c(Cl)c(Cl)c(Cl)c1Cl`, the Potency entry was “inactive”.
For the molecule `Oc1cc(Cl)c(Cl)cc1Cl`, the Potency entry was “inactive”.
Turning to `NNC(=S)NN`, the Potency entry is “inactive”.
Turning to `O=P(O)(O)CCCl`, the Potency result is “inactive”.
Regarding `Nc1ccc(-c2ccccc2)cc1`, the Potency entry was “inactive”.
For the molecule `N#Cc1cc(Br)c(O)c(Br)c1`, the Potency entry was “inactive”.
As to `Cc1ccc2c(c1N)C(=O)c1ccccc1C2=O`, the Potency result was “inactive”.

Another test can be described thus: qHTS assay to identify small molecule agonists of the TGF-beta/Smad signaling pathway (AID 1346859; active = well fitted activation curve with a large enough effect in the signal ratio in the repeat runs, not every such curve was filed as active; the % refers to the signal ratio). As to conditions: SBE-bla HEK293T, TGF-beta/Smad beta-lactamase reporter, 5 h; series mostly up to 76.8 µM. In a few lines: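 SBE-bla HEK 293T, 4,000 cells/well, plated o/n; cpd in DMSO, 5 hr, 37 C/5% CO2; B/G FRET substrate 2 hr RT; ex 405, em 460/530 nm.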
Regarding `COP(=O)(OC)OC`, the molecule was classed as inactive.
As to `Cc1ccc(OP(=O)(Oc2ccc(C)cc2)Oc2ccc(C)cc2)cc1`, the molecule was classed as inactive.
Turning to `CCC(C)(c1ccc(O)cc1)c1ccc(O)cc1`, the call was inactive.
The same measure, in the same setting: under `O=C(O)C(F)(F)C(F)(F)C(F)(F)C(F)(F)C(F)(F)C(F)(F)C(F)(F)F` stands “inactive”; under `c1ccc(-c2cccc(-c3ccccc3)c2)cc1`, “inactive”.
On the same count and under the same terms, under `CC(C)(OOC(C)(C)c1ccccc1)c1ccccc1` stands “inactive”.
As for `CCOc1cc(Oc2ccc(C(F)(F)F)cc2Cl)ccc1[N+](=O)[O-]`, the molecule was called inactive.
With `O=C(NC(=O)c1c(F)cccc1F)Nc1ccc(Cl)cc1`, the molecule was classed as inactive.
On to `C#C[C@]1(O)CC[C@H]2[C@@H]3CCC4=CC(=O)CC[C@]4(C)[C@H]3CC[C@@]21C`, for which the molecule was classed as inactive.
As for `Nc1ccncc1`, the result was inactive.
For `Cc1ccccc1[N+](=O)[O-]`, the outcome was inactive.
Same read-out and setting: with `c1cc(OCC2CO2)ccc1Cc1ccc(OCC2CO2)cc1` (stereo not given) the entry was “inactive”; with `O=Cc1ccco1`, “inactive”; with `CCOc1cc(C=O)ccc1O`, “inactive”.
On the same count and under the same terms, under `Nc1ccc(Cl)c(Cl)c1` stands “inactive”; under `CCC(CC)Nc1c([N+](=O)[O-])cc(C)c(C)c1[N+](=O)[O-]`, “inactive”.
In the case of `COc1ccc(C=O)cc1`, the molecule was called inactive.
As for `CCCCNC(=O)n1c(NC(=O)OC)nc2ccccc21`, the call was inactive.
Regarding `c1ccc(NNc2ccccc2)cc1`, the molecule was classed as inactive.
Regarding `CC1(C)C(C=C(Cl)Cl)C1C(=O)OC(C#N)c1cccc(Oc2ccccc2)c1` (stereo not given), the molecule was called inactive.
In the case of `CCCCCCCCC(=O)NCc1ccc(O)c(OC)c1`, the molecule was classed as inactive.
Consider `Cc1c(COC(=O)[C@@H]2[C@H](/C=C(\Cl)C(F)(F)F)C2(C)C)cccc1-c1ccccc1`, for which the call was inactive.
Regarding `CC(C)c1ccc(CO)cc1`, the molecule was classed as inactive.
With `CCCCCCCCCCCOC(=O)c1ccccc1C(=O)OCCCCCCCCCCC`, the outcome was inactive.
With `N#CC(Br)Br`, the molecule was called inactive.
Consider `COc1ccc(C(CN(C)C)C2(O)CCCCC2)cc1` (stereo not given), for which the call was inactive.
With `C=CCN(CC=C)C(=O)C(Cl)Cl`, the call was inactive.
Consider `CCOC(=O)C(C)OC(=O)c1cc(Oc2ccc(C(F)(F)F)cc2Cl)ccc1[N+](=O)[O-]` (stereo not given), for which the outcome was inactive.
Consider `CCCCC(CC)COC(=O)c1ccc(C(=O)OCC(CC)CCCC)c(C(=O)OCC(CC)CCCC)c1` (stereo not given), for which the molecule was classed as inactive.
Turning to `c1ccc(P(c2ccccc2)c2ccccc2)cc1`, the molecule was called inactive.
As to `Oc1c(Cl)c(Cl)c(Cl)c(Cl)c1Cl`, the result was inactive.
On to `Oc1cc(Cl)c(Cl)cc1Cl`, for which the molecule was classed as inactive.
In the case of `NNC(=S)NN`, the outcome was inactive.
With `O=P(O)(O)CCCl`, the outcome was inactive.
On the same count and under the same terms, with `Nc1ccc(-c2ccccc2)cc1` the entry was “inactive”; with `N#Cc1cc(Br)c(O)c(Br)c1`, “inactive”; with `Cc1ccc2c(c1N)C(=O)c1ccccc1C2=O`, “inactive”.
